Measurements: PubChem BioAssay (EPA / NIEHS)
Several values for one entry are separate records, joined by “and”; a condition that tells them apart may be missing. Equal values may be shown once. Records with an inconclusive call do not appear. Some compounds were tested as several samples or in several runs, with calls that do not always agree. Activity calls are given as the source filed them. Rule for the calls, unless noted: active = hit-call score of the fitted dose curve at least 0.9, where 1 is the maximum; inactive = score below 0.9.

What was measured:
[1] = target: Oxysterols receptor LXR-alpha (Homo sapiens) (UniProt Q13133); experiment: ATG_LXRa_TRANS: Attagene TRANS-FACTORIAL HepG2 Assay for human Liver X Receptor alpha (LXRa) (AID 2282980; active = hit-call score of the fitted dose curve at least 0.9, where 1 is the maximum); details: HepG2 Attagene TRANS reporter, LXRa transactivation
Oxysterols receptor LXR-alpha (Homo sapiens), sequence (Q13133 whole entry, looked up, the tested form may be a part): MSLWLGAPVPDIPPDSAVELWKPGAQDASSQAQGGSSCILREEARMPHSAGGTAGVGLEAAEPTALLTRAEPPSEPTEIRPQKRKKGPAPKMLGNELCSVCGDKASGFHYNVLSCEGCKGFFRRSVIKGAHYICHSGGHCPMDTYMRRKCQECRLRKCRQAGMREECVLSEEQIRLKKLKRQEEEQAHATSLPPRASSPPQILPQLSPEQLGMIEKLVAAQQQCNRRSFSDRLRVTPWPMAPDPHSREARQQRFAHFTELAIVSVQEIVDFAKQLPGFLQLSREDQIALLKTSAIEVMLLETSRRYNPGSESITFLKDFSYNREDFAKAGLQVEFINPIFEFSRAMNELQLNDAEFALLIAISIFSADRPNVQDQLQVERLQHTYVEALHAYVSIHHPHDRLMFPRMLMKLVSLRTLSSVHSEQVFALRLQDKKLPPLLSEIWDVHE
Procedure, shortened: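 Read-out: reporter transcript levels by RT-PCR plus capillary electrophoresis, fluorescence intensity. Transiently transfected HepG2, exogenous NR-GAL4 chimera, GAL4-UAS reporters; 24 h compound exposure. Activity = increase over DMSO negative control.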

[2] = target: Oxysterols receptor LXR-beta (Homo sapiens) (UniProt P55055); experiment: ATG_LXRb_TRANS: Attagene TRANS-FACTORIAL HepG2 Assay for human Liver X Receptor beta (LXRb) (AID 2282981; active = hit-call score of the fitted dose curve at least 0.9, where 1 is the maximum); details: HepG2 Attagene TRANS GAL4-LXRb reporter, mRNA
Oxysterols receptor LXR-beta (Homo sapiens), sequence (P55055 whole entry, looked up, the tested form may be a part): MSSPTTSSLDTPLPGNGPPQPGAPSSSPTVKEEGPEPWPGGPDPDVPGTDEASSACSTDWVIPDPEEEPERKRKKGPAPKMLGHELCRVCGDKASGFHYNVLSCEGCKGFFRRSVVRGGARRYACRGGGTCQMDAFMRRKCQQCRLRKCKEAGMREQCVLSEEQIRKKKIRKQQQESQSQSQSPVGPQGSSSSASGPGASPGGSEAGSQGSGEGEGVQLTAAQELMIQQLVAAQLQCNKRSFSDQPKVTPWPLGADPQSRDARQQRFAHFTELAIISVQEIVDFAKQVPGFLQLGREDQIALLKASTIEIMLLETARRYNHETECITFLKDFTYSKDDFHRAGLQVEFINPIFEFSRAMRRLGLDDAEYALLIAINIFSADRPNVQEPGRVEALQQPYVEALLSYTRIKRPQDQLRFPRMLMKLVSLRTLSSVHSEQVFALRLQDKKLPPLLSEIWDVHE
Procedure, shortened: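 Readout: fluorescent reporter mRNA fragments resolved by capillary electrophoresis after RT-PCR. System: transiently transfected human HepG2, exogenous LXRb-Gal4 chimera driving GAL4-UAS reporter, 24 h dosing. Activity fitted upward against DMSO baseline.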

[3] = target: Hepatocyte nuclear factor 4-alpha (Homo sapiens) (UniProt P41235); experiment: ATG_HNF4a_TRANS: Attagene TRANS-FACTORIAL HepG2 Assay for human Hepatocyte Nuclear Factor 4 alpha (HNF4a) (AID 2282982; active = hit-call score of the fitted dose curve at least 0.9, where 1 is the maximum); details: HepG2 HNF4a transactivation reporter, mRNA readout
Hepatocyte nuclear factor 4-alpha (Homo sapiens), sequence (P41235 whole entry, looked up): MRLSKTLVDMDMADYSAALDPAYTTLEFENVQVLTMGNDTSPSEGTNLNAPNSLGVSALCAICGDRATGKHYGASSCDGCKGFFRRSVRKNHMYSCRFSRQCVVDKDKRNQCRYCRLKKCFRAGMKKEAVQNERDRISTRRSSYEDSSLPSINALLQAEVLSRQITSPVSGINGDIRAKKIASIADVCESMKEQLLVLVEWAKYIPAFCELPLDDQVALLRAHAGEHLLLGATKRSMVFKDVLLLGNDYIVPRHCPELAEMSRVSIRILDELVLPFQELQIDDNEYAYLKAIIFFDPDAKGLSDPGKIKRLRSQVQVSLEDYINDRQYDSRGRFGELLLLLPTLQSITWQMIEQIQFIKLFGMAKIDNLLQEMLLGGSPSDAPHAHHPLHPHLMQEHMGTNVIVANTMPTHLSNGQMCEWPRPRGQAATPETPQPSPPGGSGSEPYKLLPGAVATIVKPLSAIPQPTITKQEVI
Procedure, shortened: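 Transient MRTU transfection of HepG2, 24 h dosing. Readout: reporter mRNA via RT-PCR + capillary electrophoresis, fluorescence; activity fit upward relative to DMSO control.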

[4] = ATG_M_06_TRANS: Attagene TRANS-FACTORIAL HepG2 Assay for M06 Transcription Factor (Internal Marker) (AID 2282983; active = hit-call score of the fitted dose curve at least 0.9, where 1 is the maximum); details: HepG2 Attagene TRANS M06 internal marker reporter
Procedure, shortened: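 Read-out: fluorescent reporter cDNA fragments resolved by capillary electrophoresis after RT-PCR and HpaI cut. Source cells were HepG2 carrying transfected multi-reporter GAL4 constructs, dosed 24 h. Increase over DMSO control analysed.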

[5] = ATG_M_32_TRANS: Attagene TRANS-FACTORIAL HepG2 Assay for M32 Transcription Factor (Internal Marker) (AID 2282984; active = hit-call score of the fitted dose curve at least 0.9, where 1 is the maximum;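 note: transcript level of a background control reporter unit measured by RT-PCR and capillary electrophoresis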); details: HepG2 Attagene TRANS M32 internal marker reporter
Procedure, shortened: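 Read-out: fluorescent reporter cDNA fragments resolved by capillary electrophoresis after RT-PCR of total RNA. Transfected HepG2 cells were exposed to chemical for 24 h. Activity scored in the positive direction relative to DMSO.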

[6] = target: Transcriptional activator Myb (Homo sapiens) (UniProt P10242); experiment: ATG_Myb_CIS: Attagene CIS-FACTORIAL HepG2 Assay for human Myeloblastosis (Myb) Proto-Oncogene Transcription Factor (AID 2282986); details: HepG2 Attagene CIS-FACTORIAL Myb reporter transcription; actives raise or lower the signal
Transcriptional activator Myb (Homo sapiens), sequence (P10242 whole entry, looked up): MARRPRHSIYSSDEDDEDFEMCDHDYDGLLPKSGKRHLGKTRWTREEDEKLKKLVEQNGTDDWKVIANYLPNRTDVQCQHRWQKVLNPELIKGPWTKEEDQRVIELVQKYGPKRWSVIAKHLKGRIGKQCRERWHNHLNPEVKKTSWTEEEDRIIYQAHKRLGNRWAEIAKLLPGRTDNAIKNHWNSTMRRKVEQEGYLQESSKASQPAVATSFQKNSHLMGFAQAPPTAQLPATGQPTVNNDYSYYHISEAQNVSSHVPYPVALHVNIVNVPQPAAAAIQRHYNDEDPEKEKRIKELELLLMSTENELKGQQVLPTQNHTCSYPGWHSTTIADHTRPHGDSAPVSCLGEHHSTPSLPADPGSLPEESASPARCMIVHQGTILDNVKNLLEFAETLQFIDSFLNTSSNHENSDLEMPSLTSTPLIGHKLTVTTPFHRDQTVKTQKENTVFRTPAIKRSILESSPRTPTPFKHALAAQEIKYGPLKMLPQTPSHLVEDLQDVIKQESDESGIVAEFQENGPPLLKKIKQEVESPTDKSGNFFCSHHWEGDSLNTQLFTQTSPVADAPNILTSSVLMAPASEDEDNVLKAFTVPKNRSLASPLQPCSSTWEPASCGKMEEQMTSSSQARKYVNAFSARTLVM
Procedure, shortened: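 Reporter mRNA is quantified by RT-PCR and capillary electrophoresis 24 h after dosing HepG2 cells transfected with cis-regulated reporter units, which track endogenous transcription factor activity. Gain and loss of signal are fitted versus DMSO baseline.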

[7] = target: Nuclear respiratory factor 1 (Homo sapiens) (UniProt Q16656); experiment: ATG_NRF1_CIS: Attagene CIS-FACTORIAL HepG2 Assay for human Nuclear Respiratory Factor 1 (NRF1) Orphan Gene (AID 2282987); details: HepG2 NRF1 cis-element reporter, Attagene multiplex; actives raise or lower the signal
Nuclear respiratory factor 1 (Homo sapiens), sequence (Q16656 whole entry, looked up): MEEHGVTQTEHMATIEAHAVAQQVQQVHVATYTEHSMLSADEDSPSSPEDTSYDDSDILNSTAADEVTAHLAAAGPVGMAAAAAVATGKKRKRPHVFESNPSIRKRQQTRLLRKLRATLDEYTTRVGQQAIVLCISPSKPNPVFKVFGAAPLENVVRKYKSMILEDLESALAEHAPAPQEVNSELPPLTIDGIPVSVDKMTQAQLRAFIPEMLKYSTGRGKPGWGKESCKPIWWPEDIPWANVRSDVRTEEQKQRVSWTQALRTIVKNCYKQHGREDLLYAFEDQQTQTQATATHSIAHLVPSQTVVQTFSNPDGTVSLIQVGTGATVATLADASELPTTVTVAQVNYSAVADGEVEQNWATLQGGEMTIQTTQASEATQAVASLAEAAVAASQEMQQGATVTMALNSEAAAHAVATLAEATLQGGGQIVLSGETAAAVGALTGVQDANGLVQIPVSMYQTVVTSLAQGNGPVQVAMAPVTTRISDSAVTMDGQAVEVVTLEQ
Procedure, shortened: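 Endogenous NRF1-driven reporter transcription in transfected HepG2 cells after 24 h treatment. Readout: RT-PCR products, 6-FAM labelled and resolved by capillary electrophoresis; changes fitted both directions relative to DMSO.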

[8] = ATG_NFI_CIS: Attagene CIS-FACTORIAL HepG2 Assay for human Nuclear Factor I (NFI) (AID 2282989); details: HepG2 cis-regulatory reporter, NFI response element transcription; actives raise or lower the signal
Procedure, shortened: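 HepG2, transient MRTU, 24 h exposure; RNA→cDNA→PCR→FAM label→HpaI→CE fluorescence. Bidirectional fit, DMSO = baseline.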

[9] = ATG_NF_kB_CIS: Attagene CIS-FACTORIAL HepG2 Assay for human Nuclear Factor Kappa B (NF-kB) (AID 2282991); details: HepG2 Attagene cis-factorial NF-kB reporter mRNA; actives raise or lower the signal
Procedure, shortened: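 Readout is reporter transcript level, gain or loss versus DMSO, measured 24 h post-dose via RT-PCR, fluorescent labelling and capillary electrophoresis. Human HepG2 liver cells carried transiently transfected CIS reporter constructs reflecting endogenous factors.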

[10] = ATG_NRF2_ARE_CIS: Attagene CIS-FACTORIAL HepG2 Assay for human Nuclear Factor Erythroid 2 Related Factor 2 (NFR2) response to Antioxidant Response Elements (ARE) (AID 2282992); details: HepG2 Attagene ARE/NRF2 reporter, transcription factor activity; actives raise or lower the signal;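 for AC50: reporter mRNA level measured by RT-PCR and capillary electrophoresis fluorescence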
Procedure, shortened: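 Endogenous transcription factor activity in human liver HepG2 cells is tracked via a cis-element-driven reporter within a multiplexed set. mRNA induction is read by RT-PCR and capillary electrophoresis after 24 h, with DMSO as baseline.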

[11] = ATG_Oct_MLP_CIS: Attagene CIS-FACTORIAL HepG2 Assay for human Octamer-Binding Transcription Factor (Oct) (AID 2282993); details: HepG2 Attagene cis-factorial Oct reporter, mRNA; actives raise or lower the signal
Procedure, shortened: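 Multiplexed cis-reporter assay in human liver HepG2 cells, 24 h incubation. Reporter RNA amplified and labelled, then resolved by capillary electrophoresis; DMSO serves as negative control and baseline.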

[12] = BSK_3C_TissueFactor: BioMAP Diversity Plus: 3C Assay for Tissue Factor Biomarker Activity (AID 2282997); details: BioMAP 3C HUVEC, tissue factor biomarker readout; actives raise or lower the signal
Procedure, shortened: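 HUVEC, 3C system, 24 h post-dose; Tissue Factor by ELISA; bidirectional fit vs DMSO baseline.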

[13] = BSK_3C_uPAR: BioMAP Diversity Plus: 3C Assay for Urokinase-type plasminogen activator receptor (uPAR) Biomarker Activity (AID 2282998); details: BioMAP 3C HUVEC, uPAR biomarker ELISA; actives raise or lower the signal
Procedure, shortened: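 Dose primary human umbilical vein endothelial cells, incubate 24 h, measure cell-surface uPAR by ELISA, then fit the signal in both directions against the DMSO negative control.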

[14] = BSK_3C_VCAM1: BioMAP Diversity Plus: 3C Assay for Vascular cell adhesion molecule 1 (VCAM1) Biomarker Activity (AID 2282999); details: BioMAP 3C HUVEC, VCAM1 ELISA, cytokine-stimulated; actives raise or lower the signal
Procedure, shortened: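 HUVEC primary cells, 24 h compound exposure; VCAM-1 by ELISA; gain/loss of signal fitted bidirectionally vs DMSO baseline.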

[15] = BSK_4H_Eotaxin3: BioMAP Diversity Plus: 4H Assay for Eotaxin 3 Biomarker Activity (AID 2283000); details: primary human endothelial cells (HUVEC); actives raise or lower the signal
Procedure, shortened: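 Readout is Eotaxin-3 (CCL26) level by ELISA in primary human umbilical vein endothelial cells harvested 24 h after chemical exposure; activity fitted in both directions against DMSO control.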

[16] = target: human Peroxisome Proliferator-activated Receptor alpha (PPARa), PPARA (gene 5465) (UniProt Q07869); experiment: ATG_PPARa_TRANS: Attagene TRANS-FACTORIAL HepG2 Assay for human Peroxisome Proliferator-activated Receptor alpha (PPARa) (AID 2283001; active = hit-call score of the fitted dose curve at least 0.9, where 1 is the maximum;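 for AC50: potency for gain of reporter signal over DMSO so agonist or activator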)
human Peroxisome Proliferator-activated Receptor alpha (PPARa), PPARA (gene 5465), sequence (Q07869 whole entry, looked up, the tested form may be a part): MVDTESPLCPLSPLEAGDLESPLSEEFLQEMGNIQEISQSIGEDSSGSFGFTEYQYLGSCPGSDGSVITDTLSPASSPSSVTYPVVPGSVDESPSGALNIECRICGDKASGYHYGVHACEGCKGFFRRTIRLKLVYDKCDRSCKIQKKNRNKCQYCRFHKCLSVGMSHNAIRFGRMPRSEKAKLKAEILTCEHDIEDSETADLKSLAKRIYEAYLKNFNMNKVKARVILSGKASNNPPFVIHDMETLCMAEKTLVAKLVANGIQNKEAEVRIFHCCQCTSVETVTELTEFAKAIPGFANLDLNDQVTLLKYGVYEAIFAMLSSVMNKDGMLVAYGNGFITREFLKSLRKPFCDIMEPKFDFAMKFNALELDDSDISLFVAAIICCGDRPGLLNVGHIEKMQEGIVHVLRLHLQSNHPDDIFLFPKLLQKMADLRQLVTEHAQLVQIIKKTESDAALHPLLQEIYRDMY
Procedure, shortened: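 Transient HepG2 transfection, GAL4-UAS reporters, NR-Gal4 chimeras; 24 h compound exposure. Readout: reporter transcripts by RT-PCR, 6-FAM primer extension, HpaI digest, capillary electrophoresis. Positive direction vs DMSO baseline.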

[17] = target: Nuclear receptor subfamily 4 group A member 2 (Homo sapiens) (UniProt P43354); experiment: ATG_NURR1_TRANS: Attagene TRANS-FACTORIAL HepG2 Assay for human Nuclear Receptor Related Protein 1 (NURR1) (AID 2282985; active = hit-call score of the fitted dose curve at least 0.9, where 1 is the maximum); details: HepG2 Attagene TRANS reporter, mRNA readout
Nuclear receptor subfamily 4 group A member 2 (Homo sapiens), sequence (P43354 whole entry, looked up, the tested form may be a part): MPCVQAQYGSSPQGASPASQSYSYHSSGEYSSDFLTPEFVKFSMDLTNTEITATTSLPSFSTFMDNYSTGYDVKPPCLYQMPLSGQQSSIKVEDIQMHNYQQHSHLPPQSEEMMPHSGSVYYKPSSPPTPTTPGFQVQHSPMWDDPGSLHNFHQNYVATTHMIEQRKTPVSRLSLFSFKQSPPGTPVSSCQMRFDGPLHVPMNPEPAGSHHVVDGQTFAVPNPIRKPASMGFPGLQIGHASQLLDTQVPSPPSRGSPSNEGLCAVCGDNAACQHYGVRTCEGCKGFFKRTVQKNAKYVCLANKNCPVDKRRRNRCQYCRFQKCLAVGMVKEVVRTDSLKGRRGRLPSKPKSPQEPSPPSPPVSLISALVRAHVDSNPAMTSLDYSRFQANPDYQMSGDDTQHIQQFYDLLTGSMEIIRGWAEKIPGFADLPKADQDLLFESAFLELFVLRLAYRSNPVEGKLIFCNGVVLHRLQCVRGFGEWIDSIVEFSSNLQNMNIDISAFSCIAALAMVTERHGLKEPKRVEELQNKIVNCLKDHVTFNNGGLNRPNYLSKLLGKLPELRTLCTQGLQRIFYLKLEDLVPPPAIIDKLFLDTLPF
Procedure, shortened: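 Read-out: reporter mRNA induction by RT-PCR plus capillary electrophoresis with fluorescence detection, after 24 h dosing of transfected HepG2 cells. Exogenous NR-Gal4 chimera activity drives GAL4-UAS reporter; activity fitted upward versus DMSO.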

[18] = target: Myc proto-oncogene protein (Homo sapiens) (UniProt P01106); experiment: ATG_Myc_CIS: Attagene CIS-FACTORIAL HepG2 Assay for human Myelocytomatosis (Myc) Proto-Oncogene Transcription Factor (AID 2282990); details: HepG2, Attagene cis-reporter transcription factor activity; actives raise or lower the signal
Myc proto-oncogene protein (Homo sapiens), sequence (P01106 whole entry, looked up): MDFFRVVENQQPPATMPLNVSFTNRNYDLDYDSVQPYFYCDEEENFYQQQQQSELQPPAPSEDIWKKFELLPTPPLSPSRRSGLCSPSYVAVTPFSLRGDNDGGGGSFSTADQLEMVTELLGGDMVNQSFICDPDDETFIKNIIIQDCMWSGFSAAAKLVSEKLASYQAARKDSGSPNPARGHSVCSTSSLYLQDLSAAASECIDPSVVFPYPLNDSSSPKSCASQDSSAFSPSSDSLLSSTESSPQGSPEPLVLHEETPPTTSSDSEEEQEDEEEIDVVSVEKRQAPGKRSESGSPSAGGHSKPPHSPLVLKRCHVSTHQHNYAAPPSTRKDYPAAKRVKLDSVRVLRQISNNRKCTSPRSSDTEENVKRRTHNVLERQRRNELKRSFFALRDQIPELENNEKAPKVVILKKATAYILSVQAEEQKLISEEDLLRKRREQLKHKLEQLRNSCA
Procedure, shortened: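 Transiently transfected HepG2 cells bearing cis-promoter reporter units for endogenous transcription factors; 24 h exposure. Reporter mRNA measured by RT-PCR, 6-FAM primer extension, HpaI cut and capillary electrophoresis; bidirectional fit relative to DMSO.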

[19] = target: human Peroxisome Proliferator-activated Receptor delta (PPARd), PPARD (gene 5467) (UniProt Q03181); experiment: ATG_PPARd_TRANS: Attagene TRANS-FACTORIAL HepG2 Assay for human Peroxisome Proliferator-activated Receptor delta (PPARd) (AID 2283002; active = hit-call score of the fitted dose curve at least 0.9, where 1 is the maximum)
human Peroxisome Proliferator-activated Receptor delta (PPARd), PPARD (gene 5467), sequence (Q03181 whole entry, looked up, the tested form may be a part): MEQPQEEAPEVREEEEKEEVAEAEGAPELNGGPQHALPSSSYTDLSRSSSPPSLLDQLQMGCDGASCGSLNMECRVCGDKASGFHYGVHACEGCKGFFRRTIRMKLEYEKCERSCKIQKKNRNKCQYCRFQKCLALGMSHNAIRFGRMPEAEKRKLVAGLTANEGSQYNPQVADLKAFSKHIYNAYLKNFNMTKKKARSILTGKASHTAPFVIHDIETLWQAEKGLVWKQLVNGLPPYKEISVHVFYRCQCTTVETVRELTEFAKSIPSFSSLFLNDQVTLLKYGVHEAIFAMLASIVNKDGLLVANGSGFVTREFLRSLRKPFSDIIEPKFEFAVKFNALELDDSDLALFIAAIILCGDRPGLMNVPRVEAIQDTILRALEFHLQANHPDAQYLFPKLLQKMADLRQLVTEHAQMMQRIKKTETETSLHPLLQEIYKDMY
Procedure, shortened: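 HepG2 cells transiently transfected with GAL4-UAS multiplexed reporter units driven by exogenous chimeric NR-GAL4 proteins; 24 h compound exposure. Reporter mRNA measured by RT-PCR, 6-FAM primer extension, HpaI digestion and capillary electrophoresis; gain of signal fitted relative to DMSO.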

[20] = target: Cellular tumor antigen p53 (Homo sapiens) (UniProt P04637); experiment: ATG_p53_CIS: Attagene CIS-FACTORIAL HepG2 Assay for human p53 Transcription Factor (AID 2282994); details: HepG2 p53 cis-element reporter, Attagene mRNA; actives raise or lower the signal
Cellular tumor antigen p53 (Homo sapiens), sequence (P04637 whole entry, looked up, the tested form may be a part): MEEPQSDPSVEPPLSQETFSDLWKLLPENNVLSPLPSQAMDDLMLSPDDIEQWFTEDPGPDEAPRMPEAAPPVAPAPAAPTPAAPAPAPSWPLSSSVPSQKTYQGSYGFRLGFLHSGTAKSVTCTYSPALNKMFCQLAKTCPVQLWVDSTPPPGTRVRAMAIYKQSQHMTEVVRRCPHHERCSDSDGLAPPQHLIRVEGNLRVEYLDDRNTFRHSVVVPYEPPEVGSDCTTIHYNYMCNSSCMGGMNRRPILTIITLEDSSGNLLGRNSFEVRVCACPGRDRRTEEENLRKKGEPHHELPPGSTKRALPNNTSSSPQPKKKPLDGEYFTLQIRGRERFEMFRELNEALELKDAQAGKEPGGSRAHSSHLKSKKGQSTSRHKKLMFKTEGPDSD
Procedure, shortened: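 Steps: transfect HepG2 with multiplexed cis reporter constructs; dose chemicals 24 h; extract RNA, reverse-transcribe, PCR-amplify reporter sequences; FAM-label, HpaI-digest, resolve fragments by CE. Activity fitted both directions relative to DMSO.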

Measured: AC50

O=[N+]([O-])C(Br)(CO)CO
active: [2] 0.00914 µM | [7] 162 µM | [11] 156 µM | [12] 27.1 µM | [13] 30.5 µM | [14] 31.1 µM | [15] 27.7 µM
not listed: [17] | [18] | [19] | [20]
inactive: all other assays above

CCNS(=O)(=O)C(F)(F)C(F)(F)C(F)(F)C(F)(F)C(F)(F)C(F)(F)C(F)(F)C(F)(F)F
inactive: [1] | [2] | [3] | [4] | [5] | [17] | [6] | [7] | [8] | [18] | [11] | [13] | [16] | [19]
active: [1] 42.3 µM and 39.2 µM | [6] 25.8 µM | [8] 117 µM and 61.4 µM | [18] 96.5 µM | [10] 25.7 µM and 41.5 µM and 13.3 µM | [11] 96.5 µM | [13] 19.6 µM | [16] 63.9 µM and 56.2 µM

CN(C)C(=O)Nc1ccc(Cl)cc1
not listed: [1] | [3] | [10] | [17] | [18]
inactive: all other assays above

Oc1ccccc1Cl
active: [10] 52 µM
not listed: [1] | [3] | [14] | [18] | [19]
inactive: all other assays above

Brc1ccc(Oc2ccccc2)cc1
active: [8] 158 µM | [10] 74 µM | [11] 177 µM
not listed: [1] | [3] | [5] | [12] | [15] | [16] | [19]
inactive: all other assays above

Clc1ccc(C(c2ccc(Cl)cc2)C(Cl)Cl)cc1
active: [8] 60.5 µM | [18] 44.6 µM | [10] 51.1 µM | [11] 49.7 µM | [13] 14.1 µM | [14] 31.4 µM | [15] 28.7 µM
not listed: [1] | [3] | [12] | [19]
inactive: all other assays above

ClC1=C(Cl)C2(Cl)C3C(Cl)C=CC3C1(Cl)C2(Cl)Cl (stereo not given)
active: [8] 186 µM | [18] 100 µM | [9] 100 µM | [11] 149 µM | [20] 100 µM | [13] 29.3 µM | [14] 30.8 µM
inactive: [2] | [4] | [5] | [6] | [7] | [19]

CC(O)CCO (stereo not given)
not listed: [1] | [12] | [15] | [16] | [18]
inactive: all other assays above
